# According to PubChem BioAssay (NCATS):
# Inconclusive results are not listed. The source made the active and inactive calls. Calls come from the whole dose curve; as a rule, active = well fitted inhibition curve with a large enough effect; inconclusive = small, poorly fitted or top-dose-only effect; inactive = no such curve, though single readings can be large or run the other way.
# Tested on: Zika virus NS2B-NS3 protease (linked construct)
# Assay: Primary screen NINDS Rhodamine qHTS for Zika virus inhibitors (AID 1347160); note: nearly all actives have a fitted effect of over 55% in size
# Settings: purified NS2B-NS3 protease, Rhodamine110 substrate fluorescence; series mostly up to 57.1 µM; activity change, negative = inhibition: at the top concentration
# Method in brief: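 Each compound, titrated, sat 15 min with 25 nM linked protease before 1.5 microM Rhodamine110 substrate went in. Fluorescence gain over the next 15 min, in pH 8.0 Tris with Tween 20, gave Hill-fitted curves.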
# % is set by controls: 0 for no effect and ±100 for the full control effect; potency is the fitted concentration of half-maximal effect.
Compound,outcome,"activity change, negative = inhibition",Potency
CN(C)CC(=O)N1CCC(c2ccc(NC(=O)c3ncc(C#N)[nH]3)c(C3=CCCCC3)c2)CC1,inactive,,
O=C(Nc1ccc(Oc2ccnc3[nH]ccc23)c(F)c1)c1cccn(-c2ccc(F)cc2)c1=O,inactive,,
COc1ccc(S(=O)(=O)Nc2cccnc2Nc2ccc(O)cc2)cc1,,-4.17% (inactive),
c1ccc2c(Oc3nc(Nc4ccc(N5CCOCC5)cc4)c4ncn(C5CCCCC5)c4n3)cccc2c1,,69.4% (inactive),
Cc1ccccc1C(=O)Nc1ccc(C(=O)N2CCCC(O)c3cc(Cl)ccc32)c(C)c1 (configuration not stated),,7.1% (inactive),
CN1CCc2c(c3ccccc3n2Cc2ccc(C(=O)NO)cc2)C1,inactive,,
Cc1coc2c1C(=O)C(=O)c1c-2ccc2c(C)cccc12,,,25.1 µM (active)
CCN(CC)Cc1ccc2cc(COC(=O)Nc3ccc(C(=O)NO)cc3)ccc2c1,inactive,,
CS(=O)(=O)N1CCc2c(-c3cnc(N)nc3)nc(N3CCOCC3)nc21,,11.9% (inactive),
Cn1cc(-c2ccc3ncc(Cc4ccc5ncccc5c4)n3n2)cn1,,-25.8% (inactive),
CC(C)c1cc(C(C)C)c(CC(=O)NS(=O)(=O)Oc2c(C(C)C)cccc2C(C)C)c(C(C)C)c1,,,3.16 µM (active)
Cn1cnc2c(F)c(Nc3ccc(Br)cc3F)c(C(=O)NOCCO)cc21,,11.1% (inactive),
C[N+]1(C)[C@@H]2C[C@@H](OC(=O)C(O)(c3cccs3)c3cccs3)C[C@H]1[C@@H]1O[C@@H]12,,-7.9% (inactive),
O=c1c(O)c(-c2ccc(O)c(O)c2)oc2cc(O)ccc12,,,22 µM (active)
CCOc1cc2c(c(F)c1OCC)C(=N)N(CC(=O)c1cc(N3CCOCC3)c(OC)c(C(C)(C)C)c1)C2,,121% (inactive),
CC(C)(N)c1ccc(-c2nc3ccccc3nc2-c2ccccc2)cc1,,107% (inactive),
CC(C)C[C@H](NC(=O)[C@@H](NC(=O)c1cccc(-c2ccccc2)n1)[C@@H](C)O)B(O)O,,19.9% (inactive),
Nc1ccn(C2CO[C@H](CO)O2)c(=O)n1 (some centres not stated),,16.4% (inactive),
CCc1ccc(C(=O)Nc2cc(CN3CCN(C)CC3)cc(C(F)(F)F)c2)cc1C#Cc1cnc2ccnn2c1,,337% (inactive),
N#Cc1c(C2CCNCC2)cc(-c2c(O)cccc2OCC2CC2)nc1N,,99.1% (inactive),
FC(F)c1nc2ccccc2n1-c1nc(N2CCOCC2)nc(N2CCOCC2)n1,,7.21% (inactive),
COc1cc(CCc2cc(NC(=O)c3ccc(N4C[C@@H](C)N[C@@H](C)C4)cc3)n[nH]2)cc(OC)c1,,174% (inactive),
